Experiment [1] can be described thus: Viability counterscreen for antagonist of constitutive androstane receptor (CAR) against the NCATS DSHEA and TCM libraries (AID 1794837).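 Note: compound exposure lasted 24 h before viability reading; 0% is about no effect.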 Put shortly:
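Cells: HepG2 line carrying CYP2B6 reporter and hCAR, seeded and attached 5 h. Then pin-transferred test substances plus agonist CITCO at 48 uM final; 24 h incubation; fluorogenic viability reagent, 1 h.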

Experiment [2] is described as follows: Viability counterscreen for agonist of constitutive androstane receptor (CAR) against the NCATS DSHEA and TCM libraries (AID 1794838).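 Note: HepG2 cells with CYP2B6 reporter and hCAR plus 0.75 µM PK11195 antagonist; 0% is about no effect.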 Put shortly: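 Cell health was measured as CellTiter-Fluor signal in HepG2-CYP2B6-hCAR cells treated for 24 h with substances alongside the hCAR antagonist PK11195 (0.75 uM final).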
Background: Counterscreens check selectivity or assay interference.

The nature of experiment [3]: HepG2 viability counterscreen (readout 2: ATP content) against the NCATS DSHEA and TCM libraries (AID 1794840). Note: 0% is about no effect. Put shortly: (§1)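 Same wells read twice: first fluorescence from cleaved GF-AFC substrate (25 uM final, 30 min, 37C) for live-cell protease, then CellTiter-Glo luminescence after 30 min at room temperature for ATP. HepG2 cells were exposed ~24 h to substances.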

Experiment [4] is described as follows: HepG2 viability counterscreen (readout 1: protease activity) against the NCATS DSHEA and TCM libraries (AID 1794841).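 Note: cells exposed to compounds for about 24 h before the protease read; 0% is about no effect.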 Put shortly:
as §1

Experiment [5] has as its target Cytochrome P450 3A4 (Homo sapiens) (UniProt P08684). The experiment is described as follows: qHTS for inhibitors of CYP3A4 against the NCATS DSHEA and TCM libraries (AID 1919971). Note: potency is the fitted concentration of half-maximal effect. Put shortly: (§2)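 Read-out is luminescence after P450-Glo detection (30 min, RT). Before that: 15 min compound–enzyme preincubation, then 30-45 min reaction with 1x NADPH regeneration solution, substrate concentration isoform-specific.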
In general terms: Quantitative high-throughput screening tests each substance at several concentrations.

In experiment [6] the target is Cytochrome P450 2D6 (Homo sapiens) (UniProt P10635). In words: qHTS for inhibitors of CYP2D6 against the NCATS DSHEA and TCM libraries (AID 1919972). Note: % is set by controls: 0 for no effect and ±100 for the full control effect. Put shortly:
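Luminescent P450-Glo read-out of CYP2D6 turnover of a luciferin substrate after NADPH-driven reaction of 30-45 min at room temperature. Compounds were first preincubated 15 min with enzyme at titrated concentrations; quinidine was the intraplate control.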

Experiment [7] has as its target Cytochrome P450 2C9 (Homo sapiens) (UniProt P11712). In words: qHTS for inhibitors of CYP2C9 against the NCATS DSHEA and TCM libraries (AID 1919973). Note: potency is the fitted concentration of half-maximal effect. Put shortly: as §2
Experiment [8] has as its target Cytochrome P450 2C19 (Homo sapiens) (UniProt P33261). In words: qHTS for inhibitors of CYP2C19 against the NCATS DSHEA and TCM libraries (AID 1919974).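 Note: luminescence from luciferin released by CYP2C19 oxidation of a pro-luciferin substrate.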 Note: potency is the fitted concentration of half-maximal effect. Put shortly:
as §2

The nature of experiment [9]: KB-3-1 P-gp reporter qHTS against the NCATS DSHEA and TCM libraries (AID 1919975). Note: 0% is about no effect. Put shortly: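 KB-3-1 parental line, 1536-well qHTS: cells seeded, ~4 h attachment, pintool compound addition, ~72 h at 37C, then CellTiter-Glo, 30 min RT, luminescence. Concentration-response format.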
In experiment [10] the target is Cytochrome P450 1A2 (Homo sapiens) (UniProt P05177). The experiment is described as follows: qHTS for inhibitors of CYPIA2 against the NCATS DSHEA and TCM libraries (AID 1919976). Note: potency is the fitted concentration of half-maximal effect. Put shortly:
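CYP1A2 + luciferin substrate, 100 mM KPO4-type buffer; cmpd 15 min RT; 1x NADPH regen, 30-45 min RT dark; detection reagent 30 min RT; luminescence. Minus-enzyme wells as background; furafylline intraplate control.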

Experiment [11] is described as follows: qHTS Counterscreen for compound interference against the NCATS DSHEA and TCM libraries (AID 1919978).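 Note: compounds preincubated with 1 µM D-luciferin or buffer before detection reagent; % of control where 0% means no effect.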 The note with it: firefly luciferase detection reagent interference, luminescence. Put shortly:
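Compounds, titrated from 19.5 nM to 39.8 uM final, were pinned onto 1 uM D-luciferin or plain 100 mM potassium phosphate. After 15 min at room temperature, luciferin detection reagent was added for 30 min before the luminescence read.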

The nature of experiment [12]: Dual reporter qHTS for agonist of Pregnane X Receptor (hPXR) against the NCATS DSHEA and TCM libraries: Fluorescence readout (AID 1920058). Note: 0% is about no effect. Put shortly:
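HepG2 hPXR-Luc, 2000 cells/well, 5 h attach; cpds ~24 h, 37 °C/5% CO2; CellTiter-Fluor 1 h; fluor. Ex/Em 405/540 nm = viability.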

The target in experiment [13] is Nuclear receptor subfamily 1 group I member 2 (Homo sapiens) (UniProt O75469). In words: Dual reporter qHTS for agonist of Pregnane X Receptor (hPXR) against the NCATS DSHEA and TCM libraries: Luminescence readout (AID 1920059). Note: potency is the fitted concentration of half-maximal effect. Put shortly: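 hPXR-Luc HepG2 cells, 2000/well in 5% charcoal-stripped FBS medium, attached 5 h, then exposed 24 h at 37C to compounds. Viability by CellTiter-Fluor, then luciferase luminescence with ONE-Glo.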

Experiment [14] has the same target. The experiment is described as follows: Dual reporter qHTS for antagonist of Pregnane X Receptor (hPXR) against the NCATS DSHEA and TCM libraries: Luminescence Readout (AID 1920060). Note: 0% is about no effect. Put shortly: (§3)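 Rifampicin-stimulated (2 uM final) hPXR-luciferase HepG2 cells were treated for 24 h with DSNP/TCM substances. Viability came from CellTiter-Fluor fluorescence, reporter activity from ONE-Glo luminescence.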

The nature of experiment [15]: Dual reporter qHTS for antagonist of Pregnane X Receptor (hPXR) against the NCATS DSHEA and TCM libraries: Fluorescence Readout (AID 1920061). Note: 0% is about no effect. Put shortly:
as §3

Experiment [16] is described as follows: Stat Signaling Pathway (AID 446; active = well fitted curve in either direction with a large enough effect, not every such curve was filed as active;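 note: ME-180 cervical cancer cells given 40 pM IL-6 alongside compound; SIE-controlled beta-lactamase reporter measured as 460/530 nm FRET emission ratio; % is set by controls: 0 for no effect and ±100 for the full control effect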). Put shortly:
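IL-6/STAT signaling read in ME-180 cells via an SIE beta-lactamase reporter. Stimulus was 40 pM IL-6 (its AC50) for 5 hrs, so both activation and inhibition register.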

Experiment [17] addresses Glucocorticoid receptor (Homo sapiens) (UniProt P04150). The experiment is described as follows: GR-GFP Redistribution (AID 450;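 active = compounds whose dose series gives a full or clear partial fitted curve of increased nuclear translocation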; note: potency is the fitted concentration of half-maximal effect). The note with it: U2OS GR-GFP nuclear translocation, laser cytometry, 2 h.
The target is the same in experiment [18]. The experiment is described as follows: GR-EFC Redistribution (AID 451; calls by dose curve; note: potency is the fitted concentration of half-maximal effect). The note with it: CHO-K1 GR-EFC translocation, beta-gal luminescence, 2 h. Put shortly: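 CHO-K1 cells expressing nuclear EA and GR-ED fragments of b-gal; compounds titrated up to 46 uM final, 2 h at 37 C. GR nuclear translocation read as complemented b-gal luminescence after 1 h RT detection.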

Experiment [19] deals with Mitogen-activated protein kinase 10 (Mus musculus) (UniProt Q61831). The experiment is described as follows: JNK3 AlphaScreen Assay (AID 530; active = well fitted curve in either direction with a large enough effect, not every such curve was filed as active;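 note: kinase came from lysate of stimulated human HepG2 cells; signal reports phosphorylation of biotinylated GST-cJun 1-79 at Ser73 with 10 µM ATP; series mostly up to about 57 µM; % is set by controls: 0 for no effect and ±100 for the full control effect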). Put shortly:
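Pre-activated (IL-1β/TNFα) JNK3 in HepG2 lysates phosphorylates biotin-GST-cJun(1-79), 10 uM ATP; anti-phospho-cJun(Ser73) AlphaScreen read at room temperature, pH 7.6 Tris buffer. Compounds pre-incubated 15 min as titrations.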

Experiment [20] deals with Ubiquitin carboxyl-terminal hydrolase 1 (Homo sapiens) (UniProt O94782). In words: Inhibitors of USP1/UAF1: Pilot qHTS (AID 504865).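 Note: rhodamine fluorescence freed from ubiquitin-rhodamine substrate followed over time; top concentration of the series differs between compounds; % is set by controls: 0 for no effect and ±100 for the full control effect; nearly all actives have a fitted effect of over 35% in size.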 Put shortly:
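In 50mM HEPES pH 7.8 containing 0.5mM EDTA, 1mM TCEP, 0.1 mg/ml BSA and 0.01% Tween-20, 1nM USP1/UAF1 is exposed to compound for 15 min, then Ub-Rho (150nM final) is added and fluorescence is read over time.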

Unmarked numbers belong to inactive results. Records with an inconclusive call do not appear. Activity calls are given as the source filed them. Unless noted, calls come from the whole dose curve; as a rule, active = well fitted curve in the direction sought with a large enough effect; inconclusive = small, poorly fitted or top-dose-only effect, or another doubt; inactive = no such curve, though single readings can be large; an effect the other way counts as inactive or inconclusive.

Sequence of Cytochrome P450 1A2 (Homo sapiens) (P05177 whole entry, looked up): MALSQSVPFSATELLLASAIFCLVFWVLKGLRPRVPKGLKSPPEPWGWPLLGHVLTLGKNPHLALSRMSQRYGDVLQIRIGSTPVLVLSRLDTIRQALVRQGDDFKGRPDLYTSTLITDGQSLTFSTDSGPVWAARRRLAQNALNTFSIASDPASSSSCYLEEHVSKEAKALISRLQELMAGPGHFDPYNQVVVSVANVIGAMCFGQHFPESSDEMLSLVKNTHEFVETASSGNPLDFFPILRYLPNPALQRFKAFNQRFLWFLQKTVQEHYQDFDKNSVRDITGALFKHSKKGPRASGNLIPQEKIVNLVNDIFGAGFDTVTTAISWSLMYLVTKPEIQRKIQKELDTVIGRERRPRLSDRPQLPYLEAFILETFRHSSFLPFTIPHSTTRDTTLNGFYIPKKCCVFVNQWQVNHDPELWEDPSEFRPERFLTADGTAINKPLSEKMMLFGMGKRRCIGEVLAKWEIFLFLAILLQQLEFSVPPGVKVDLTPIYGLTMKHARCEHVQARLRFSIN
Sequence of Cytochrome P450 2C19 (Homo sapiens) (P33261 whole entry, looked up): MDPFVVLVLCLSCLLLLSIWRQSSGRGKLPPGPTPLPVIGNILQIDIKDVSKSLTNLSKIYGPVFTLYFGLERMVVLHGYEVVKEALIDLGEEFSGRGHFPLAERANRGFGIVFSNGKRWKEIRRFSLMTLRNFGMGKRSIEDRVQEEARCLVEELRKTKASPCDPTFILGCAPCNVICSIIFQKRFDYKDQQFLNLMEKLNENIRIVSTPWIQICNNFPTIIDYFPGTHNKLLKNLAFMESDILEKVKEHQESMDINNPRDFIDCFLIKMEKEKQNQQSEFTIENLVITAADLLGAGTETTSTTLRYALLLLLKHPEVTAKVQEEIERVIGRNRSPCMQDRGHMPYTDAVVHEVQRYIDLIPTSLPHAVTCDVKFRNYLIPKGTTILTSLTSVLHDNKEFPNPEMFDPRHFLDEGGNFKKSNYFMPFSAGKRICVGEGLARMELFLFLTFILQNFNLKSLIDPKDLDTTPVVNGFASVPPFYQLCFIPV
Sequence of Cytochrome P450 2C9 (Homo sapiens) (P11712 whole entry, looked up): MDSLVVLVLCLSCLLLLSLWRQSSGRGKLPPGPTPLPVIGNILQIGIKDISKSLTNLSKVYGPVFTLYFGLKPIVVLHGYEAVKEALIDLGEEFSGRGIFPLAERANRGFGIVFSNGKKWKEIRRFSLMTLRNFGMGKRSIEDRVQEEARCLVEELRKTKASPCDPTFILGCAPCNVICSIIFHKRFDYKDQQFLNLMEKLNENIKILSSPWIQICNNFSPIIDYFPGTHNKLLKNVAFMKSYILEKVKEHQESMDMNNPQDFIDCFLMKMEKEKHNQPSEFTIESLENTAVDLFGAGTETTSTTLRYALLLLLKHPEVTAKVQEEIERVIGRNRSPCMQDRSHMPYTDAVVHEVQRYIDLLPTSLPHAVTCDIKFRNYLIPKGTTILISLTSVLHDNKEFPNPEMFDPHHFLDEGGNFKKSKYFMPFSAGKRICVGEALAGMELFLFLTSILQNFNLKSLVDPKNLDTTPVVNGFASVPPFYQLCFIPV
Sequence of Nuclear receptor subfamily 1 group I member 2 (Homo sapiens) (O75469 whole entry, looked up): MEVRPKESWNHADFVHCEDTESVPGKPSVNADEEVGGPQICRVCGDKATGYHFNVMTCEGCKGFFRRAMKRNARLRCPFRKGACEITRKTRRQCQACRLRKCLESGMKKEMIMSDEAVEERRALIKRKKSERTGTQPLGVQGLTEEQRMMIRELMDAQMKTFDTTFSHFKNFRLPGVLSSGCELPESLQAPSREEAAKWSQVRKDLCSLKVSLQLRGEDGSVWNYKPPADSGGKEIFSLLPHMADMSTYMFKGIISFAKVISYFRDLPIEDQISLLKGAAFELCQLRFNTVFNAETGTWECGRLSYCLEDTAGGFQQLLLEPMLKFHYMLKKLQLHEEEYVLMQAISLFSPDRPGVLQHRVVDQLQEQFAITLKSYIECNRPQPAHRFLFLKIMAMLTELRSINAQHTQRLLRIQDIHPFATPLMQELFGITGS
Sequence of Cytochrome P450 2D6 (Homo sapiens) (P10635 whole entry, looked up): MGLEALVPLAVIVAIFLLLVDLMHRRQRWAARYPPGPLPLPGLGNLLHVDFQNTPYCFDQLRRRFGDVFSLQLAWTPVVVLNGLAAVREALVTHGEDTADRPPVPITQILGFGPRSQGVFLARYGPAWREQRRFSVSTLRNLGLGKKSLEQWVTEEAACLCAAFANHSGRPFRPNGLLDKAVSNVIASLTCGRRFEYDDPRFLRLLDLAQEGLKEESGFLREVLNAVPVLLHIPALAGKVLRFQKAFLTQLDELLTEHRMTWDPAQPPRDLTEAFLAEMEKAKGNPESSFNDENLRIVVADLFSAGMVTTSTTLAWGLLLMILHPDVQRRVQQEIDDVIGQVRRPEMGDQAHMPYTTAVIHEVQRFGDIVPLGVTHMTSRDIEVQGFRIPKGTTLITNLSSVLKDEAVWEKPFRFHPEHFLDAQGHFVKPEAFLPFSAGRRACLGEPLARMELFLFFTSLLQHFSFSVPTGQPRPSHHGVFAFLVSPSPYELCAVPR
Sequence of Cytochrome P450 3A4 (Homo sapiens) (P08684 whole entry, looked up, canonical isoform): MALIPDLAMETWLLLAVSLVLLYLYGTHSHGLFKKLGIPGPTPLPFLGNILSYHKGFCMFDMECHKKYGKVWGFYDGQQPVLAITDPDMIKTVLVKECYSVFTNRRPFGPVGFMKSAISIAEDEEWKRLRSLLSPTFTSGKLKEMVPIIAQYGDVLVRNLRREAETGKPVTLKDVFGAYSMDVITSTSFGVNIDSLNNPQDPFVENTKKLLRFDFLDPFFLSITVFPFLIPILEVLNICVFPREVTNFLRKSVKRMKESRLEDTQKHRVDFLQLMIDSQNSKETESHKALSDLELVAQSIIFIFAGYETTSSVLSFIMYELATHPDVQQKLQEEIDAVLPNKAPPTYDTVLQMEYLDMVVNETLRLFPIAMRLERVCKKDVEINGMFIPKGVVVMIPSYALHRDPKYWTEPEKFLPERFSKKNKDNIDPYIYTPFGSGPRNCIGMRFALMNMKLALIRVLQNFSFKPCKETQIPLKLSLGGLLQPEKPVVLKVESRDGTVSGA
Sequence of Glucocorticoid receptor (Homo sapiens) (P04150 whole entry, looked up, the tested form may be a part): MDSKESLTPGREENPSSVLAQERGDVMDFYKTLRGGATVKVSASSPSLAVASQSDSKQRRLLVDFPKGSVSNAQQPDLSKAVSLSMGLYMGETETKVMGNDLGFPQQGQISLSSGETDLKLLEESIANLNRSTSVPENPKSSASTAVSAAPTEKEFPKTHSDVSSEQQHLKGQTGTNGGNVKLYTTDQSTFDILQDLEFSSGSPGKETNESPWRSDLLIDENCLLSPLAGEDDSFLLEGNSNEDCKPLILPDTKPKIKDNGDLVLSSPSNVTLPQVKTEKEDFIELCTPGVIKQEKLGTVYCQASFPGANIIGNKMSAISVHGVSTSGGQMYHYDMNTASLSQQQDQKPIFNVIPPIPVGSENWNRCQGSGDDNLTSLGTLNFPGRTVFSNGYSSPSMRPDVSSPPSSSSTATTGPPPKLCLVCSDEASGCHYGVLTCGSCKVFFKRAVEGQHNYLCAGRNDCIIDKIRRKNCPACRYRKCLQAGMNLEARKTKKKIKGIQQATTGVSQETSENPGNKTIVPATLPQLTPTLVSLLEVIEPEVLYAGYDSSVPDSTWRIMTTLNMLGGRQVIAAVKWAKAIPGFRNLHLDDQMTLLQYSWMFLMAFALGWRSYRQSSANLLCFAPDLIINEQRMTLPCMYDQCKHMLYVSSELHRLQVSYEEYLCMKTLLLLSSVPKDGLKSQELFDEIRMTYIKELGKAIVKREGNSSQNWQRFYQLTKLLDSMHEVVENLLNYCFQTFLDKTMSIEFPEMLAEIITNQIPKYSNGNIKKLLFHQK
Sequence of Ubiquitin carboxyl-terminal hydrolase 1 (Homo sapiens) (O94782 whole entry, looked up): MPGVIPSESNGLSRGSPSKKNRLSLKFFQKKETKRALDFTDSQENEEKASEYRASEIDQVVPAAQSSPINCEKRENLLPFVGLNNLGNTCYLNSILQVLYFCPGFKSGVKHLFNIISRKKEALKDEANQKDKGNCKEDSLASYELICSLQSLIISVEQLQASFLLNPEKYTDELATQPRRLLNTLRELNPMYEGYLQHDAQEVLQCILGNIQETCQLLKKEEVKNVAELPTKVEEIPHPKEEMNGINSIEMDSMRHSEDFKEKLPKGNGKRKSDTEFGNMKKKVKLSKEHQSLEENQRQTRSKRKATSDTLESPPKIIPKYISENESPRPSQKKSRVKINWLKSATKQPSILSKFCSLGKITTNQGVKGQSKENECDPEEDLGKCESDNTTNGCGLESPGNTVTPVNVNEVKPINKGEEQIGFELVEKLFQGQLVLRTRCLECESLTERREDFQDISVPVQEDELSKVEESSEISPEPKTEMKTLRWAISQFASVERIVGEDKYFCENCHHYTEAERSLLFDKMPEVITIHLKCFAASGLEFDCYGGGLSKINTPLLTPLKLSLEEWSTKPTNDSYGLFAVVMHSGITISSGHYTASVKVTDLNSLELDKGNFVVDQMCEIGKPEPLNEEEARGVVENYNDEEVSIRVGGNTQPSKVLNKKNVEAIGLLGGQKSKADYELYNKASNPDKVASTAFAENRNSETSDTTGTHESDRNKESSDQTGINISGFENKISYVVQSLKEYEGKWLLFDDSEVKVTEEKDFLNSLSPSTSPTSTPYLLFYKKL

For `C=C1CC[C@H](O)C/C1=C\C=C1/CCC[C@]2(C)[C@@H]([C@H](C)CC[C@H](C)C(C)C)CC[C@@H]12`, the call in experiment [1], in [2], in experiment [3], in experiment [4], in experiment [9] and in [12] was inactive. Moreover, the compound was called inactive in experiment [14] and in [15]. In addition, the Potency was 15.8 µM (active) in experiment [5], 10 µM (active) in [7], 22.4 µM (active) in experiment [8] and 28.2 µM (active) in experiment [13]. Also, the Potency result in [6] and in experiment [10] was “inactive” in each case. Further, the max response in experiment [11] was -0.676%.

With `COc1ccc2[nH]cc(CCNc3nc(-c4ccccc4OC)nc4ccccc34)c2c1`, in experiment [16], the outcome was inactive. In addition, the Potency in experiment [17] and in experiment [18] was more than 46 µM in each case. For the same compound, the Potency result in experiment [19] and in [20] was “inactive” in each case.

In the case of `CC12CC3(O)OC(O1)C1(COC(=O)c4ccc(O)cc4)C3CC21OC1OC(CO)C(O)C(O)C1O` (stereo not given), the outcome in experiment [1], in experiment [2], in experiment [3], in [4], in experiment [9] and in experiment [12] was inactive. Further, the outcome in experiment [14] and in experiment [15] was inactive. In addition, the Potency entry in [5], in [6], in experiment [7], in experiment [8] and in experiment [10] was “inactive” in each case. Also, the max response in [11] is 4.47%.

Turning to `CCCCC/C=C/C(=O)CCc1ccc(O)c(OC)c1`, the call in [1], in experiment [2], in [3], in experiment [4], in [9] and in experiment [12] was inactive. Besides, the compound was classed as inactive in experiment [14] and in [15]. Besides, the results for the Potency in [5], in experiment [8] and in experiment [10] were 17.8 µM (active), 7.08 µM (active) and 15.8 µM (active), respectively. Moreover, the Potency result in experiment [7] was “inactive”. Moreover, in [11], the max response was 4.24%.

Take `O=C(/C=C/c1ccc(O)c(O)c1)O[C@@H]1CC(C(=O)O)=C[C@@H](O)[C@H]1O`: the result in experiment [1], in experiment [2], in experiment [3], in experiment [4], in experiment [9] and in experiment [12] was inactive. Besides, the call in experiment [14] and in experiment [15] was inactive. In addition, the Potency result in [5], in experiment [6], in experiment [7], in [8], in experiment [10] and in experiment [13] was “inactive” each time. For the same compound, the max response in [11] was 4.08%.

As for `CCCCCCCCCCCCCCCCCCCCCC(=O)O`, the compound was classed as inactive in experiment [1], in [2], in experiment [3], in [4], in [9] and in experiment [12]. The compound was called inactive in experiment [14] and in experiment [15]. In addition, the Potency result in [5], in experiment [6], in experiment [7], in experiment [8] and in [10] was “inactive” each time. In addition, in [11], the max response was 3.78%.

Turning to `CC(C)=CCC[C@](C)(O[C@@H]1O[C@H](CO)[C@@H](O)[C@H](O)[C@H]1O)[C@H]1CC[C@]2(C)[C@@H]1[C@H](O)C[C@@H]1[C@@]3(C)CC[C@H](O)C(C)(C)[C@@H]3[C@@H](O[C@@H]3O[C@H](CO)[C@@H](O)[C@H](O)[C@H]3O[C@@H]3O[C@@H](C)[C@H](O)[C@@H](O)[C@H]3O)C[C@]12C`, the outcome in experiment [1], in experiment [2], in [3], in [4], in experiment [9] and in experiment [12] was inactive. The compound was classed as inactive in experiment [14] and in experiment [15]. In addition, the Potency entry in experiment [5], in experiment [6], in experiment [7], in experiment [8] and in experiment [10] was “inactive” in each case. For the same compound, the max response in experiment [11] is 0.587%.

These data come from PubChem BioAssay (NCATS).
